From the supplement of paper PMC10849652
The full data set covers some 8,800 targets. This sample favours those with a hit. About 0.5% of all pairs of compound and target were hits.

Tests used:
Experiment in all cases: log2 fold change, soluble protein after heating vs DMSO (PISA); higher = thermal stabilisation; K562 lysate, 10 uM; active = over 0.2 and 3.5 SD of the protein, either way, in both replicates (recomputed)
[1] = compound: C1=CC=C(C=C1)[C@H](COC2=CC3=C(C=C2)NC(=O)N3)NC(=O)C4=CC=CN(C4=O)CC5=CC(=C(C=C5)F)F
Summary of the method: (§1)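 Following dounce homogenisation of K562 pellets in PBS pH 7.4 with 1 mM MgCl2, crude extract at 1 mg/mL protein was incubated for 30 min with 10 μM compound. Aliquots were then heated for 3 min over 48°C-58°C and pooled, NP-40 was added to 0.5% at 4°C, and soluble protein was recovered as the supernatant at 21,000xg for 90 min. Channel-sum-equalised TMTpro 16plex LC-MS/MS quantified this protein. Each value, from duplicates, is a log-two fold change in thermal stability relative to solvent controls.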

[2] = compound: CC1=C(SC2=C1C(=N[C@H](C3=NN=C(N32)C)CC(=O)N)C4=CC=C(C=C4)Cl)C
Summary of the method: as §1

[3] = compound: CC1=C2C(=CC=C1)N=C(N(C2=O)C3=CC=CC=C3C)CN4C=NC5=C(N=CN=C54)N
Summary of the method: as §1

[4] = compound: Cc1sc2c(c1C)C(c1ccc(Cl)cc1)=N[C@@H](CC(=O)OC(C)(C)C)c1nnc(C)n1-2
Summary of the method: as §1

[5] = compound: c1ccc([C@@H]2C[C@H]2NC2CCNCC2)cc1
Summary of the method: as §1

Measured: log2 fold change

RFC5 (UniProt P40937)
Sequence of UniProt P40937 (P40937 whole entry, looked up): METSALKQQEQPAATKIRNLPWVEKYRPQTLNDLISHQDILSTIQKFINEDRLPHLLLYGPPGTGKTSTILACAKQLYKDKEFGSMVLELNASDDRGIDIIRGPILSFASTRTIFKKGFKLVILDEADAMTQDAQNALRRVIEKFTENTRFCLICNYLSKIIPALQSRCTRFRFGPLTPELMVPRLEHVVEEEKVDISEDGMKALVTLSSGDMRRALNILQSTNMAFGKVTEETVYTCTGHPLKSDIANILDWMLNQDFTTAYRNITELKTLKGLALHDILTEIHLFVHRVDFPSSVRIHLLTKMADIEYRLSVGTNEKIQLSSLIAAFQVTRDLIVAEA
inactive: [1] -0.024 | [2] 0.018 | [3] 0.041 | [4] 0.034 | [5] 0.027

RALA (UniProt P11233)
Sequence of UniProt P11233 (P11233 whole entry, looked up): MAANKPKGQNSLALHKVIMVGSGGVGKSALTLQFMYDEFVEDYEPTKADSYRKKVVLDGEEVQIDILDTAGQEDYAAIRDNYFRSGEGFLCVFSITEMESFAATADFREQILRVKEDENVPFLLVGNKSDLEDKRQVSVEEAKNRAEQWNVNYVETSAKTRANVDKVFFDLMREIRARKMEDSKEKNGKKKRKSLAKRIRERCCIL
inactive: [1] -0.013 | [2] 0.071 | [3] -0.008 | [4] -0.004 | [5] -0.225

RPS18 (UniProt P62269)
inactive: [1] -0.009 | [2] 0.046 | [3] 0.024 | [4] -0.003 | [5] -0.075

RDX (UniProt P35241)
Sequence of UniProt P35241 (P35241 whole entry, looked up): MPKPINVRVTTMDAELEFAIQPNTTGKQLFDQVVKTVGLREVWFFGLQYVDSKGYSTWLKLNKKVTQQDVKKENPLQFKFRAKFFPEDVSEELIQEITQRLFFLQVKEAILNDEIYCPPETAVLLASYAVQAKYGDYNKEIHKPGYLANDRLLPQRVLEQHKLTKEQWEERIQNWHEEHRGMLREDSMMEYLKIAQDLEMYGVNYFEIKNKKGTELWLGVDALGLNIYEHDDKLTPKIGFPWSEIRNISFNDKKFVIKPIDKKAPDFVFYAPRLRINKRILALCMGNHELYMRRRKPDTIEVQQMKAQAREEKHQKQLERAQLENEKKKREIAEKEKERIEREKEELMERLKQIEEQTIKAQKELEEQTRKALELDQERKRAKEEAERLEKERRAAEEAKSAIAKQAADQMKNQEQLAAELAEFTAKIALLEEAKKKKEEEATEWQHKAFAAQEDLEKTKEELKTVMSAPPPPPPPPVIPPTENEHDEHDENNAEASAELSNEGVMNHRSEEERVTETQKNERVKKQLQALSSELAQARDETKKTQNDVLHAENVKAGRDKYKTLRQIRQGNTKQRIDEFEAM
inactive: [1] -0.029 | [2] -0.036 | [3] 0.003 | [4] 0.025 | [5] 0.148

RNF213, A0A0A0MTC1
inactive: [1] -0.02 | [2] -0.007 | [3] 0.069 | [4] 0.004 | [5] 0.045

RFC2 (UniProt P35250)
Sequence of UniProt P35250 (P35250 whole entry, looked up): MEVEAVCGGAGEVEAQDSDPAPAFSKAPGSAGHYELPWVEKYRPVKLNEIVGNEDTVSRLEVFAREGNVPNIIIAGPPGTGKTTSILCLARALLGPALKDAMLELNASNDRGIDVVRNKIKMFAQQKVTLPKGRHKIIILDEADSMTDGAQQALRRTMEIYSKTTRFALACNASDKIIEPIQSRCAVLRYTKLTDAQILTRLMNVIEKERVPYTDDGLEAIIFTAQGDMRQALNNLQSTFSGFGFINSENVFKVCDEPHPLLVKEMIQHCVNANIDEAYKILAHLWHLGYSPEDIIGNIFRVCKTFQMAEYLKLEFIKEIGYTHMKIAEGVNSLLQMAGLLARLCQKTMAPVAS
inactive: [1] -0.009 | [2] 0.006 | [3] -0.008 | [4] 0.043 | [5] -0.033

RPLP0P6 (UniProt Q8NHW5)
inactive: [1] 0.052 | [2] -0.038 | [3] -0.002 | [4] -0.026 | [5] -0.027

RBSN (UniProt Q9H1K0)
inactive: [1] 0.031 | [2] 0.076 | [3] 0.087 | [4] 0.117 | [5] -0.019

RSU1 (UniProt Q15404)
Sequence of UniProt Q15404 (Q15404 whole entry, looked up): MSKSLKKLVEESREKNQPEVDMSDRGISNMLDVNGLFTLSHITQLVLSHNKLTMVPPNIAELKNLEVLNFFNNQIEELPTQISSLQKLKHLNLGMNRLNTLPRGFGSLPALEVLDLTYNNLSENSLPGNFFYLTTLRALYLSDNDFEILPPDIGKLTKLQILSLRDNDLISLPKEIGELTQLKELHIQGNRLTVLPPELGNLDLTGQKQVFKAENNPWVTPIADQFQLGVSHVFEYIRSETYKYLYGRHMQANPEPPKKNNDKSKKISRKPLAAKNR
inactive: [1] 0.056 | [2] 0.004 | [3] -0.004 | [4] -0.017 | [5] 0.157

RANBP6 (UniProt O60518)
inactive: [1] 0.013 | [2] -0.047 | [3] 0.046 | [4] 0.074 | [5] 0.005

RIOK3 (UniProt O14730)
Sequence of UniProt O14730 (O14730 whole entry, looked up): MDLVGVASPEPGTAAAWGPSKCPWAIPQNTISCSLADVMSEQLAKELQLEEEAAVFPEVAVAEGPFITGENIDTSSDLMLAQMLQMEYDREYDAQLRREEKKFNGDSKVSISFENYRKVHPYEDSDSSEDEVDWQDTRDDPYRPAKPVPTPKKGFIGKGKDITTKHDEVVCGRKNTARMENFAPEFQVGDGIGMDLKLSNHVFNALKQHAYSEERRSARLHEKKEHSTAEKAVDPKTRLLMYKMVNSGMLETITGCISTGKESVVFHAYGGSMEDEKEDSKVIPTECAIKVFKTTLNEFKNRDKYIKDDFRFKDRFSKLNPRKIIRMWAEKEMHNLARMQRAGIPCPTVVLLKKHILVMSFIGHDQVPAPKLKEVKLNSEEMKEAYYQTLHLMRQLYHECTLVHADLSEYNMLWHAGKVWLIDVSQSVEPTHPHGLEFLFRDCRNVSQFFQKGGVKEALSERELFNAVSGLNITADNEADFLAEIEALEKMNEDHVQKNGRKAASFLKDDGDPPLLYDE
inactive: [1] 0.002 | [2] 0.052 | [3] 0.053 | [4] -0.007 | [5] 0.016

RNPS1 (UniProt Q15287)
Sequence of UniProt Q15287 (Q15287 whole entry, looked up): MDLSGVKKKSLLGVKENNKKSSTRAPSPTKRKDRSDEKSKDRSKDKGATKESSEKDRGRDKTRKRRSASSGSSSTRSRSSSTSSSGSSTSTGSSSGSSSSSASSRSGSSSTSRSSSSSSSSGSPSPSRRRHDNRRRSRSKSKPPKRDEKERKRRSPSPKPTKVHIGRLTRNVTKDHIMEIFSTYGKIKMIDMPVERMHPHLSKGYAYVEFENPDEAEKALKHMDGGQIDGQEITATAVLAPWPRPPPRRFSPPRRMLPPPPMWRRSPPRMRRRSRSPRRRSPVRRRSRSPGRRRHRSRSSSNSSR
inactive: [1] 0.014 | [2] -0.003 | [3] 0.06 | [4] 0.036 | [5] 0.016

S100A11 (UniProt P31949)
Sequence of UniProt P31949 (P31949 whole entry, looked up): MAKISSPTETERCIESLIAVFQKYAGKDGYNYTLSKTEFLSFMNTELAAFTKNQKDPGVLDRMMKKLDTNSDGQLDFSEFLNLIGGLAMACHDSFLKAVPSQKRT
inactive: [1] 0.029 | [2] -0.075 | [3] -0.002 | [4] -0.029 | [5] -0.005

RETSAT (UniProt Q6NUM9)
inactive: [1] 0.103 | [2] -0.037 | [3] 0.148 | [4] -0.145 | [5] -0.015

RRM1 (UniProt P23921)
inactive: [1] 0.014 | [2] 0.028 | [3] 0.042 | [4] 0.028 | [5] 0.004

RINT1 (UniProt Q6NUQ1)
Sequence of UniProt Q6NUQ1 (Q6NUQ1 whole entry, looked up): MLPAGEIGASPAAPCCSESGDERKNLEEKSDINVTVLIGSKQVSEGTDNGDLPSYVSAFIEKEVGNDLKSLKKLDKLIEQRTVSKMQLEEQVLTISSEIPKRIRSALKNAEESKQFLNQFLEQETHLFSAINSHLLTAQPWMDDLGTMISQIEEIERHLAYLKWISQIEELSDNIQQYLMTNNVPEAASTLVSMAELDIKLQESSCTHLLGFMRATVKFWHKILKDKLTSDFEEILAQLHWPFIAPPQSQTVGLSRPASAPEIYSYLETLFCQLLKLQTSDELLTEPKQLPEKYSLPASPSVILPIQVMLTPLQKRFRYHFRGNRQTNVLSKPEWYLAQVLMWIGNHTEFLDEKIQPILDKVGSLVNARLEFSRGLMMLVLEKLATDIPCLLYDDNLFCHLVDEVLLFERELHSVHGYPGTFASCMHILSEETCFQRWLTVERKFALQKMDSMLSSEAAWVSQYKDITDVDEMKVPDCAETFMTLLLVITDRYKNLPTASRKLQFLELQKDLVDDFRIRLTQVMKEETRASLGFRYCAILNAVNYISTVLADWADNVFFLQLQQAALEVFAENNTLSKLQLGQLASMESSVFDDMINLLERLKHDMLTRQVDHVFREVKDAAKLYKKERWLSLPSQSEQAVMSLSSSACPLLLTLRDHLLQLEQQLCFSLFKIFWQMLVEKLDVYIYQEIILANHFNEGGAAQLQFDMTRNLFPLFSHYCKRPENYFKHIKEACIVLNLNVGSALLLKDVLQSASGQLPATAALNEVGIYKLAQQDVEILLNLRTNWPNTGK
inactive: [1] -0.021 | [2] -0.008 | [3] 0.019 | [4] -0.008 | [5] 0.026

RPS6KB1 (UniProt P23443)
Sequence of UniProt P23443 (P23443 whole entry, looked up): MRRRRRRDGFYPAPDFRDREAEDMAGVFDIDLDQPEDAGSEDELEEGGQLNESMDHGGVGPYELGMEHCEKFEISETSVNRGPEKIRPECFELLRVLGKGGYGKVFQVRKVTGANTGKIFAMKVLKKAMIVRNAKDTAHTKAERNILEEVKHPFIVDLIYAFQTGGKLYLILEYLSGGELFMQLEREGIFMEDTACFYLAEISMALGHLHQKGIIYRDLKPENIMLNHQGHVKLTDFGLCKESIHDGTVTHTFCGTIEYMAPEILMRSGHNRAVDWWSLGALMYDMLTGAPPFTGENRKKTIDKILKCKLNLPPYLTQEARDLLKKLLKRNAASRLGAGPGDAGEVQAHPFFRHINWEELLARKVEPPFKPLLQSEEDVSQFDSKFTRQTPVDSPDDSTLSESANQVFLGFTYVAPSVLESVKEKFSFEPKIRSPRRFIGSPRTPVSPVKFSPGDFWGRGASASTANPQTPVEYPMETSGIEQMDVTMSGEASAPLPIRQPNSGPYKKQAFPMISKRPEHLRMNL
inactive: [1] 0.029 | [2] -0.051 | [3] 0.027 | [4] 0.023 | [5] -0.018

RAP1B (UniProt P61224)
Sequence of UniProt P61224 (P61224 whole entry, looked up): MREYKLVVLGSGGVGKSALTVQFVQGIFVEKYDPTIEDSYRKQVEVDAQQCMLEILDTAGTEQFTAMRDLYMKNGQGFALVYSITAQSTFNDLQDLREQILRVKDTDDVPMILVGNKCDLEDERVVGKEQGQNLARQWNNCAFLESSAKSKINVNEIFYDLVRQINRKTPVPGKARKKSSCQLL
inactive: [1] 0.006 | [2] -0.023 | [3] 0.032 | [4] 0.055 | [5] 0.02

RPL31 (UniProt P62899)
inactive: [1] 0.016 | [2] 0.013 | [3] -0.027 | [4] 0.041 | [5] -0.022

RBM5 (UniProt P52756)
inactive: [1] -0.074 | [2] 0.08 | [3] 0.062 | [4] 0.146 | [5] 0.103

RTN4IP1 (UniProt Q8WWV3)
inactive: [1] 0.028 | [2] -0.005 | [3] 0.027 | [4] -0.119 | [5] 0.076

RPS4X (UniProt P62701)
inactive: [1] 0.02 | [2] 0.029 | [3] -0.009 | [4] 0.044 | [5] 0.066

RIPK1 (UniProt Q13546)
inactive: [1] -0.019 | [2] -0.015 | [3] -0.009 | [4] -0.04 | [5] -0.021

RAB21 (UniProt Q9UL25)
inactive: [1] -0.086 | [2] 0.036 | [3] 0.019 | [4] 0.055 | [5] 0.127

RNASEH2B (UniProt Q5TBB1)
inactive: [1] 0.056 | [2] -0.008 | [3] -0.032 | [4] 0.038 | [5] 0.049

SAMD4A (UniProt Q9UPU9)
Sequence of UniProt Q9UPU9 (Q9UPU9 whole entry, looked up): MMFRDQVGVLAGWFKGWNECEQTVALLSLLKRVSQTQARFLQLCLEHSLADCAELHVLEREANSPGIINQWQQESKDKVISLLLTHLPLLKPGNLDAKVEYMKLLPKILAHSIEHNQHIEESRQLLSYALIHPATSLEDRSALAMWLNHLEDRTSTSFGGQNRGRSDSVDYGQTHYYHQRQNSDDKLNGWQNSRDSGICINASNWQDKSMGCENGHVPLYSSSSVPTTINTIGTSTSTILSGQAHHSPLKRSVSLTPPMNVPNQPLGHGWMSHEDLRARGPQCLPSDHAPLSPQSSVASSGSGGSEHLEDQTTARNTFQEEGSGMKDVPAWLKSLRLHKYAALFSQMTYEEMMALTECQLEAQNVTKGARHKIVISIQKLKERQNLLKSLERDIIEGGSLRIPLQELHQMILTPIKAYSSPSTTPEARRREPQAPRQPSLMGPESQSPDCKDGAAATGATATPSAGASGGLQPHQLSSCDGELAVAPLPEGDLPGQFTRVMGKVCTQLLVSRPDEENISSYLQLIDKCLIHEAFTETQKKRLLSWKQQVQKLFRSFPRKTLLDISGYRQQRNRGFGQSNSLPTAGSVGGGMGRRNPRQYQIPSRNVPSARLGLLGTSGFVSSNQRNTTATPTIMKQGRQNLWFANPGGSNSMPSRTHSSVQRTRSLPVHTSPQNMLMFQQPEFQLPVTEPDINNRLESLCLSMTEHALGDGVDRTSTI
inactive: [1] 0.114 | [2] 0.086 | [3] -0.01 | [4] -0.079 | [5] -0.03
